From PubChem BioAssay (NCATS)
The source made the active and inactive calls. Calls follow the shape of the dose curve; as a rule, active = well fitted inhibition curve with a large enough effect; inconclusive = small, poorly fitted or top-dose-only effect; inactive = flat fitted curve, though single readings scatter.

Molecular target: DNA polymerase III PolC-type (Bacillus subtilis (strain 168)) (UniProt P13267)
Test: qHTS Validation Assay for the Inhibitors of DNA Replication in Gram-Positive Bacteria (AID 485295);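 as to activity change, negative = inhibition: reconstituted holoenzyme with PolC plus beta clamp SSB and primase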
Settings: Gram-positive bacterial DNA replication assay; series mostly up to 57.1 µM; activity change, negative = inhibition: at the top concentration
Protocol: B Subtilis DNA polymerase III holoenzyme complex was assayed for DNA production by fluorescent detection of the double-stranded DNA product with PicoGreen dye. The holoenzyme complex was reconstituted from the following purified protein components: DNA Polymerase III, beta subunit processivity factor, SSB single-stranded DNA binding protein, and Primase. Single-stranded, circular M13Gori was used as a substrate with dNTPs and NTPs also supplied to the substrate reagent. Compounds from the NCGC collection were incubated with the holoenzyme mixture for […] at room temperature to allow binding to occur, and then the reaction was started by the addition of substrate. After 30 min incubation at room temperature, PicoGreen solution containing EDTA was added to stop the reaction and to visualize the double-stranded DNA produced. Reaction progress was measured in a ViewLux CCD imager in fluorescence intensity mode by using 480 nm excitation and 540 nm emission filter set.
1. Thaw screening compounds.
2. Label assay plates. Prepare pipette tips, reagent reservoirs, buffers and controls.
1. Thaw Enzymes, DNA template, Nucleotides and PicoGreen dye concentrate. Thawed enzymes are stable on ice for ~1
week. Other thawed components are stable indefinitely.
2. Prepare sufficient quantities of Enzyme, Substrate and PicoGreen Quench mixes (according to Table II). For the number of
compound plates being screened.
3. Ensure that the tip wash station reservoirs have clean water and turn on recirculating chiller so that the chilled deck position
1. Load 2 uL of EDTA controls (250 mM, Background, 100 % inhibition) and 2 uL of DMSO controls (Negative control, 0%
inhibition) in the screening plates (flat-bottomed black 384-well polypropylene, Greiner Bio-one).
2. Place Enzyme mix reservoir on the chiller position of the liquid handler deck. Make sure that chiller will maintain
temperature of Enzyme mix at 4degC. Substrate mix and PicoGreen Quench can be stored at room temp.
3. Program liquid handling robotics to dispense 18 uL of Enzyme mix into assay plates. Wash tips.
4. Aspirate and dispense 2 uL of compound from compound plates, mix and Incubate at room temperature for 10 minutes.
5. Aspirate 5 ul of Substrate mix, dispense into assay plates and mix by pipetting. Wash tips.
6. Incubate at room temperature (21 +/- 1 deg C) for 20 minutes.
7. Quench reactions by addition of 25 uL PicoGreen Quench mix and mix by pipetting (using HTS robotics or bulk reagent
dispenser such as a Multidrop or uFill). Keep plates in the dark or stacked until ready to read fluorescence.
8. Read fluorescence intensity of plates on plate reader using "Fluorescein (Ex 485 nm/ Em 535 nm, 0.1s)" setting.
Potency is read from the fitted curve at half-maximal effect.

Chain of DNA polymerase III PolC-type (Bacillus subtilis (strain 168)) (P13267 whole entry, looked up): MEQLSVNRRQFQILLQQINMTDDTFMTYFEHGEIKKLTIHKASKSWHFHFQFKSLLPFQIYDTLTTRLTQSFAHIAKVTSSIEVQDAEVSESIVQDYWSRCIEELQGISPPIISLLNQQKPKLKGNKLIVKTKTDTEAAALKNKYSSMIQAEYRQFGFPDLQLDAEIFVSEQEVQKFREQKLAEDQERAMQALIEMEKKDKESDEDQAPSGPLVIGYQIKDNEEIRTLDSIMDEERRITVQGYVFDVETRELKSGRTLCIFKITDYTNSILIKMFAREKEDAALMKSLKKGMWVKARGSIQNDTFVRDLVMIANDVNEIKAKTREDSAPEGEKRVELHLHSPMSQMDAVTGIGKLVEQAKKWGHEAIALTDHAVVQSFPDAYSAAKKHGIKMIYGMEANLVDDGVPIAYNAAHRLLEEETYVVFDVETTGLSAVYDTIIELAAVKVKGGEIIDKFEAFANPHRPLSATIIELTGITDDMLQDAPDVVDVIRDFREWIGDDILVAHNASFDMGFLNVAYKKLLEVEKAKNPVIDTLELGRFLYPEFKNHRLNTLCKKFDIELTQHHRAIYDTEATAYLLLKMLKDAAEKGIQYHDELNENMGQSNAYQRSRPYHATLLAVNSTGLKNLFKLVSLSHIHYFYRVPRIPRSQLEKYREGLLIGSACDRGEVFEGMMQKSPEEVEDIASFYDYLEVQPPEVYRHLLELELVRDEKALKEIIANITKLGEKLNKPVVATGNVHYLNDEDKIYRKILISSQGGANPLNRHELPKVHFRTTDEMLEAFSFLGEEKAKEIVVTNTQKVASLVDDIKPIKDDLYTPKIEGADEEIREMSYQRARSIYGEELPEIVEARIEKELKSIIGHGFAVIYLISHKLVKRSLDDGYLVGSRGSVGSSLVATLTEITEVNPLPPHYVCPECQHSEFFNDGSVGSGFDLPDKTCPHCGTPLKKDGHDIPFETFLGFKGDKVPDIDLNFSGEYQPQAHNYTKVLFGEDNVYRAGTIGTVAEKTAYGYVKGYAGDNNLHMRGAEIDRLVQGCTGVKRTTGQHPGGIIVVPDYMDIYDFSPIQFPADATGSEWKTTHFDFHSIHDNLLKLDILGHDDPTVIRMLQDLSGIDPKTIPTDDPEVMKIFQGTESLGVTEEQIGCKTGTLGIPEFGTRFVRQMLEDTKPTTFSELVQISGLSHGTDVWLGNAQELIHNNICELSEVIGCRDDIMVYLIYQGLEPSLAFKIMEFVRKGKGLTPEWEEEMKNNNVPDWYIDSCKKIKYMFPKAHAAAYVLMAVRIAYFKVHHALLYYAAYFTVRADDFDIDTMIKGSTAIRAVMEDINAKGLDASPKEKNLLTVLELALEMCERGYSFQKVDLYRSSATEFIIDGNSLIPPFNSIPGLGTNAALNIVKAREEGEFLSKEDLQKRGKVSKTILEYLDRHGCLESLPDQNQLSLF

| SMILES | activity change, negative = inhibition | Potency |
| --- | --- | --- |
| Fc1ccc([C@@H]2CCNC[C@H]2COc2ccc3c(c2)OCO3)cc1 | 1.47% (inactive) | – |
| O=c1[nH]cc(F)c(=O)[nH]1 | 5.75% (inactive) | – |
| CNCCCC12CCC(c3ccccc31)c1ccccc12 | -3.57% (inactive) | – |
| Cn1ccc2cc3c(cc21)CCN3C(=O)Nc1cccnc1 | 0.716% (inactive) | – |
| CC(C)C(=O)Nc1ccc([N+](=O)[O-])c(C(F)(F)F)c1 | -6.8% (inactive) | – |
| CC(C)NCC(O)COc1ccc(CCOCC2CC2)cc1 (stereo not given) | 5.7% (inactive) | – |
| CC(C)Cc1ccc(C(C)C(=O)O)cc1 (stereo not given) | -3.72% (inactive) | – |
| Cn1cnc2c1c(=O)[nH]c(=O)n2C | 0.237% (inactive) | – |
| CN1CCN(C2=Nc3cc(Cl)ccc3Nc3ccccc32)CC1 | 5.11% (inactive) | – |
| COc1ccccc1N1CCN(CC(O)COc2cccc3ccccc23)CC1 (stereo not given) | -6.33% (inactive) | – |
| CN1C2CCC1CC(OC(=O)C(CO)c1ccccc1)C2 (stereo not given) | 2.09% (inactive) | – |
| CN(C)CCCN1c2ccccc2CCc2ccc(Cl)cc21 | -1.61% (inactive) | – |
| Cn1c(=O)c2[nH]cnc2n(C)c1=O | -1.99% (inactive) | – |
| CC#C[C@]1(O)CC[C@H]2[C@@H]3CCC4=CC(=O)CCC4=C3[C@@H](c3ccc(N(C)C)cc3)C[C@@]21C | -14.8% (inactive) | – |
| CN(C)C(=O)C(CCN1CCC(O)(c2ccc(Cl)cc2)CC1)(c1ccccc1)c1ccccc1 | 0.437% (inactive) | – |
| CN1CCN2c3ccccc3Cc3ccccc3C2C1 (stereo not given) | 1.97% (inactive) | – |
| O=C1N(c2ccccc2)c2ccccc2C1(Cc1ccncc1)Cc1ccncc1 | -0.277% (inactive) | – |
| COc1ccc2c(c1)c(CC(=O)O)c(C)n2C(=O)c1ccc(Cl)cc1 | -2.42% (inactive) | – |
| Cc1cc(C(C)(C)C)c(O)c(C)c1CC1=NCCN1 | 3.02% (inactive) | – |
| NC(CO)C(=O)NNCc1ccc(O)c(O)c1O (stereo not given) | -10.9% (inactive) | – |

| SMILES | activity change, negative = inhibition | Potency |
| --- | --- | --- |
| NS(=O)(=O)c1cc2c(cc1Cl)NCNS2(=O)=O | 5.05% (inactive) | – |
| CCN1CCCC1CNC(=O)c1cc(S(=O)(=O)CC)c(N)cc1OC (stereo not given) | -0.285% (inactive) | – |
| OCCN(CCO)c1nc(N2CCCCC2)c2nc(N(CCO)CCO)nc(N3CCCCC3)c2n1 | 33.7% (inactive) | – |
| NCCS(=O)(=O)O | 2.91% (inactive) | – |
| CC(C)(Oc1ccc(C2CC2(Cl)Cl)cc1)C(=O)O (stereo not given) | 0.477% (inactive) | – |
| C[C@](N)(Cc1ccc(O)c(O)c1)C(=O)O | -28.5% (inactive) | – |
| Cc1ccccc1N1C(=O)c2cc(S(N)(=O)=O)c(Cl)cc2NC1C (stereo not given) | -3.9% (inactive) | – |
| N[C@@H](Cc1c[nH]c2ccc(O)cc12)C(=O)O | -2.16% (inactive) | – |
| COc1ccc(CCN(C)CCCC(C#N)(c2ccc(OC)c(OC)c2)C(C)C)cc1OC (stereo not given) | 3.13% (inactive) | – |
| COc1ccc(C2CNC(=O)C2)cc1OC1CCCC1 (stereo not given) | 7.06% (inactive) | – |
| O=C1c2c(O)ccc(O)c2C(=O)c2c(NCCNCCO)ccc(NCCNCCO)c21 | – | 1500 nM (active) |
| CS(=O)(=O)Nc1ccc([N+](=O)[O-])cc1Oc1ccccc1 | 3.16% (inactive) | – |
| CC(COc1ccccc1)N(CCCl)Cc1ccccc1 (stereo not given) | -1.87% (inactive) | – |
| CCOC(=O)Nc1ccc(NCc2ccc(F)cc2)nc1N | -6.17% (inactive) | – |
| O=c1c(-c2ccc(O)cc2)coc2cc(O)cc(O)c12 | -1.87% (inactive) | – |
| CC(CCc1ccc(O)cc1)NCCc1ccc(O)c(O)c1 (stereo not given) | 8.37% (inactive) | – |
| CN(C)c1nc(N(C)C)nc(N(C)C)n1 | -4.57% (inactive) | – |
| O=C(C1CCCCC1)N1CC(=O)N2CCc3ccccc3C2C1 (stereo not given) | 2.37% (inactive) | – |
| CCOC(=O)c1ncn2c1CN(C)C(=O)c1cc(F)ccc1-2 | -1.78% (inactive) | – |
| CC12CC3CC(C)(C1)CC(N)(C3)C2 | -3.39% (inactive) | – |
